Source: PubChem BioAssay (NCI)
About 79,000 compounds went through this panel and 15% of them were active in at least one assay; those are over-represented in the sample as a whole. Unmarked numbers belong to inactive results. Calls of active or inactive are those of the source. No stated cut-off is given here; in the data, active means growth inhibition above about 70%; inactive means the rest.

Columns and labels:
[1] = NCI Yeast Anticancer Drug Screen. Data for the rad50 strain (AID 155);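 further: 0% = growth of vehicle-only cultures of the same strain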; details: S. cerevisiae rad50 strain growth inhibition, active compounds read high
Procedure, shortened: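 Relative growth inhibition (compound vs vehicle) was measured in yeast with a defined repair-gene alteration.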

[2] = NCI Yeast Anticancer Drug Screen. Data for the mec2-1 strain (AID 157); details: S. cerevisiae mec2-1 strain, active compounds read high
Procedure, shortened: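 Vehicle-treated cultures served as reference for growth inhibition of compound-exposed mec2-1 yeast.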

[3] = NCI Yeast Anticancer Drug Screen. Data for the sgs1 mgt1 strain (AID 161);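 further: 0% = growth of cultures given vehicle only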; details: S. cerevisiae sgs1 mgt1 strain, active compounds read high
Procedure, shortened: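 Inhibition of yeast growth, normalised to vehicle-treated controls, is reported for a strain bearing genetic alterations in DNA damage repair.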

[4] = NCI Yeast Anticancer Drug Screen. Data for the cln2 rad14 strain (AID 165);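 further: 0% = growth equal to vehicle treated cultures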; details: S. cerevisiae cln2 rad14 strain, active compounds read high
Procedure, shortened: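 Each compound was tested on cln2 rad14 yeast. Inhibition of growth was calculated against vehicle-exposed controls.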

[5] = NCI Yeast Anticancer Drug Screen. Data for the bub3 strain (AID 167); details: S. cerevisiae bub3 mutant strain, active compounds read high
Procedure, shortened: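 Screening used yeast with an engineered genetic alteration affecting cell cycle control. Compound-exposed cultures were compared with vehicle cultures, and reduced growth was taken as inhibition.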

[6] = NCI Yeast Anticancer Drug Screen. Data for the mlh1 rad18 strain (AID 175); details: S. cerevisiae mlh1 rad18 strain growth inhibition, active compounds read high
Procedure, shortened: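 Vehicle-treated cultures served as the reference for growth inhibition in a yeast strain carrying DNA damage repair alterations exposed to each compound.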

[7] = at 5.0 µM (retest, dose inferred, filed as 0.5)
[8] = at 50.0 µM (retest, dose inferred, filed as 5.0)

| SMILES | growth inhibition [1, 7] | growth inhibition [1, 8] | growth inhibition ([1]; at 50.0 µM) | growth inhibition [2, 7] | growth inhibition [2, 8] | growth inhibition ([2]; at 50.0 µM) | growth inhibition [3, 7] | growth inhibition [3, 8] | growth inhibition ([3]; at 50.0 µM) | growth inhibition [4, 7] | growth inhibition [4, 8] | growth inhibition ([4]; at 50.0 µM) | growth inhibition [5, 7] | growth inhibition [5, 8] | growth inhibition ([5]; at 50.0 µM) | growth inhibition [6, 7] | growth inhibition [6, 8] | growth inhibition ([6]; at 50.0 µM) |
| --- | --- | --- | --- | --- | --- | --- | --- | --- | --- | --- | --- | --- | --- | --- | --- | --- | --- | --- |
| Cc1c(O)c2c(c(O)c1Br)C(=O)C=CC2=O | 88% (active) | 96% (active) | 70.8% (active) | 93% (active) | 98% (active) | 90.5% (active) | 74% (active) | 98% (active) | 90.5% (active) | 49% | 97% (active) | 87.3% (active) | 98% (active) | 98% (active) | 89.1% (active) | 96% (active) | 97% (active) | 90.8% (active) |
| CC12OC1C(=O)c1ccccc1C2=O (stereo not given) | 4% | 85% (active) | 88.5% (active) | 15% | 93% (active) | 92.1% (active) | 9% | 87% (active) | 89.9% (active) | 19% | 65% | 57.6% | 9% | 96% (active) | 90.9% (active) | -2% | 95% (active) | 81.6% (active) |
| CCc1c(C)[nH]c2c([N+](=O)[O-])cccc12 | 5% | 29% | 95.2% (active) | 8% | -14% | 94.5% (active) | -3% | -1% | 95.2% (active) | -6% | -2% | 94.5% (active) | -13% | 3% | 96% (active) | 1% | 27% | 94.8% (active) |
| N#CC1=C(N)OC(/C=C/c2ccccc2)=C(C#N)C1c1ccccc1 (stereo not given) | 33% | 81% (active) | 90.2% (active) | 25% | 81% (active) | 76.3% (active) | 30% | 91% (active) | 93.6% (active) | 33% | 86% (active) | 101% (active) | 23% | 81% (active) | 75% (active) | 19% | 86% (active) | 88.3% (active) |
| O=C(O)c1ccc(C(O)(c2ccccc2)c2ccccc2)cc1 | -9% | 65% | 63.4% | 11% | 95% (active) | 86% (active) | -9% | 90% (active) | 98% (active) | -1% | 90% (active) | 82.3% (active) | -3% | 97% (active) | 77.7% (active) | 3% | 93% (active) | 96.4% (active) |
| CCCc1cc2c(cc1CN(C#N)Cc1cc3c(cc1CCC)OCO3)OCO2 | -4% | 54% | 95.3% (active) | 2% | 84% (active) | 96.3% (active) | 1% | 57% | 93.2% (active) | -2% | 60% | 95.8% (active) | -4% | 87% (active) | 97% (active) | -1% | 73% (active) | 95% (active) |
| O=C(C[N+]12CN3CN(CN(C3)C1)C2)c1ccc(Cl)cc1Cl | -2% | -4% | 99.3% (active) | 9% | 5% | 99.5% (active) | -20% | -4% | 99.4% (active) | -1% | -6% | 99.2% (active) | 0% | -2% | 99.3% (active) | -12% | -26% | 99.4% (active) |
| CN1C(=O)c2ccccc2C1(c1ccccc1)c1ccccc1 | 0% | 90% (active) | 30.1% | 2% | 96% (active) | 14.8% | 4% | 98% (active) | 20.9% | 13% | 37% | 43.1% | 5% | 62% | 45.1% | 15% | 95% (active) | 56.9% |
| CCCCCCCOC(=O)c1cc2cc(C(CC)C(CC)c3ccc(O)cc3)ccc2oc1=O (stereo not given) | 23% | 47% | 83.1% (active) | 37% | 23% | 91.3% (active) | 47% | 65% | 82% (active) | 30% | 74% (active) | 87.4% (active) | 11% | 45% | 68.9% | 41% | 57% | 88.9% (active) |
| Cc1nn(C(=S)S)c(C)c1N=Nc1ccc(Br)cc1 | 14% | 97% (active) | 99.4% (active) | 0% | 99% (active) | 99.6% (active) | 8% | 99% (active) | 99.2% (active) | -7% | 98% (active) | 99.4% (active) | -2% | 98% (active) | 82.2% (active) | 0% | 99% (active) | 99.2% (active) |
| Clc1ccc(Cl)c(SCCCN2CCNCC2)c1 | 36% | 65% | 79.7% (active) | 0% | 32% | 48.2% | 35% | 65% | 54.2% | 6% | 39% | 40% | 18% | 59% | 82.4% (active) | 23% | 43% | 74.4% (active) |
| O=C(NN1C(=O)C(Cl)C1c1ccc(O)cc1)c1ccccc1O (stereo not given) | -4% | 78% (active) | 79.5% (active) | 13% | 79% (active) | 61% | 0% | 72% (active) | 69.9% | 13% | 63% | 44% | 11% | 90% (active) | 71.1% (active) | 20% | 91% (active) | 67.7% |
| CCCCCCCCCCCCCC(N)c1ccc(C)cc1 (stereo not given) | 60% | 97% (active) | 99% (active) | 0% | 98% (active) | 99.2% (active) | 99% (active) | 98% (active) | 99.5% (active) | 3% | 97% (active) | 97.7% (active) | 13% | 97% (active) | 98.5% (active) | 33% | 97% (active) | 98.3% (active) |
| CCCCCCCCCCCC(=O)[O][Sn]([CH2]C)([CH2]C)[O]C(=O)CCCCCCCCCCC | 7% | 5% | 79.3% (active) | 2% | 2% | 88.3% (active) | 3% | 44% | 95.8% (active) | 5% | 0% | 48.1% | 3% | -7% | 16.4% | 4% | 12% | 88.7% (active) |
| O=C1O/C(=C(/Cl)c2c3ccccc3cc3ccccc23)c2ccccc21 | -22% | 95% (active) | 81.1% (active) | -13% | 92% (active) | 80.2% (active) | -15% | 96% (active) | 82.3% (active) | -4% | 94% (active) | 68.7% | -25% | 95% (active) | 84.5% (active) | 27% | 95% (active) | 82.2% (active) |
| Nc1cc(Cl)ccc1C(=O)O | 34% | 78% (active) | 81.2% (active) | 7% | 32% | 91.7% (active) | 14% | 39% | 49.8% | -2% | 30% | 42.7% | 3% | 50% | 96.4% (active) | 21% | 59% | 50.2% |
| O=[N+]([O-])c1ccc2c(c1)CCc1ccccc1-2 | 10% | 77% (active) | 52.6% | -18% | 37% | -2.75% | 12% | 75% (active) | 76.6% (active) | -1% | 33% | 9.4% | -15% | 78% (active) | 20.4% | 16% | 89% (active) | 68.7% |
| CCO/C=C1\C(=O)C=C(C)CC1c1ccc(OC)c(OC)c1OC (stereo not given) | 3% | 84% (active) | 53.1% | 4% | 81% (active) | 38% | 7% | 86% (active) | 47.6% | -5% | 55% | 16.6% | -8% | 80% (active) | 41.7% | 4% | 88% (active) | 86.7% (active) |
| C(/C=C/CC=Nc1ccccc1)=Nc1ccccc1 | 3% | 4% | 4.4% | 2% | 3% | 30.6% | 0% | 6% | 12.1% | -4% | -4% | 42.2% | -4% | -3% | -7.75% | 7% | 3% | -29.7% |
| O=C(CCBr)NC(=O)Oc1cccc2ccccc12 | 1% | 17% | 87.2% (active) | 1% | 29% | 97.2% (active) | 5% | 55% | 91.3% (active) | 4% | 11% | 28.1% | -8% | 18% | 85.6% (active) | 2% | 65% | 95.3% (active) |
